# Results filed as inconclusive are left out. The source made the active and inactive calls. Unless noted, the call rests on the fitted dose curve; in most records, active means well fitted cell-killing curve with a large enough effect; inconclusive means small, poorly fitted or top-dose-only effect, or effect the other way; inactive means no such curve, though single readings can be large or run the other way.
# Experiments:
# [1] = Quantitative High-Throughput drug screen in 47 multiple myeloma cell lines against the NCATS MIPE library collection: RPMI8226_ATCC cell viability assay (AID 1919871); further: nearly all actives have a fitted effect of over 30% in size; further: potency means the concentration at half of the fitted maximal effect
# Method in brief: (§1)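 500 cells/well; MIPE 4.0 drugs pin-transferred; 48 h, 37C, 5% CO2. CellTiter-Glo, 5 min RT, luminescence. Controls: DMSO 100%, media 0%.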
# [2] = Quantitative High-Throughput drug screen in 47 multiple myeloma cell lines against the NCATS MIPE library collection: OPM2_DSMZ cell viability assay (AID 1919872); further: nearly all actives have a fitted effect of over 30% in size; further: potency means the concentration at half of the fitted maximal effect
# Method in brief: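 Approved and investigational drugs from MIPE 4.0 were added by pin tool to 500 cells per well. After 48 hours at 37C, ATP-based CellTiter-Glo luminescence indicated remaining viability.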
# [3] = Quantitative High-Throughput drug screen in 47 multiple myeloma cell lines against the NCATS MIPE library collection: KMS11_JCRBsus cell viability assay (AID 1919873); further: nearly all actives have a fitted effect of over 50% in size; further: potency means the concentration at half of the fitted maximal effect
# Method in brief: as §1
# [4] = Quantitative High-Throughput drug screen in 47 multiple myeloma cell lines against the NCATS MIPE library collection: KMS28BM_JCRB cell viability assay (AID 1919874); further: nearly all actives have a fitted effect of over 35% in size; further: potency means the concentration at half of the fitted maximal effect
# Method in brief: as §1
# [5] = qHTS drug screen for cell cycle checkpoint inhibitors in PARPi-resistant BRCA-mutant ovarian cancer cell lines. (AID 1963452; calls by dose curve); details: PEO1/OlaR viability, CellTiter-Glo luminescence, 96 h, stronger effect = lower value
# Method in brief: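 PEO1, PEO4 and PEO1/OlaR ovarian cancer cells, 600 per well, exposed 96 h at 37C to a dilution series. Viability read by CellTiter-Glo luminescence, normalized to DMSO and empty wells; activity summarized as Z-AUC.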
# [6] = Quantitative High-Throughput drug screen in 47 multiple myeloma cell lines against the NCATS MIPE library collection: PCM6_Riken cell viability assay (AID 1919870); further: nearly all actives have a fitted effect of over 30% in size; further: potency means the concentration at half of the fitted maximal effect
# Method in brief: as §1
# [7] = qHTS for identification of novel therapeutic agents for treatment of microphthalmiaassociated transcription factor (MiT) renal cell carcinoma (RCC) (AID 1963991; calls by dose curve; further: potency means the concentration at half of the fitted maximal effect); details: CellTiter-Glo, 48 h; for z-score: stronger effect = lower value
# Method in brief: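 Viability of three TFE3-fusion renal carcinoma lines measured by CellTiter-Glo after 48 h treatment with each of 1912 compounds at 11 concentrations. Responses scaled between DMSO (100%) and empty wells (0%) before curve fitting.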
# [8] = measured here: PEO1 parental Z-AUC
# [9] = TFE3-RCC UOK109 viability, measured here: UOK109 Z-AUC
# [10] = TFE3-RCC viability, measured here: UOK124 Z-AUC
# [11] = TFE3-RCC viability, measured here: UOK145 Z-AUC
smiles,measurement,setting,value
COc1ccc2c(c[n+](C)c3c4cc5c(cc4ccc23)OCO5)c1OC,Potency,[1],8330 nM (active)
same,Potency,[2],9350 nM (active)
same,Potency,[3],3320 nM (active)
same,Potency,[4],2960 nM (active)
same,Z-AUC,[5],-0.492 (inactive)
same,Z-AUC,[5]; [8],0.375
same,Z-AUC,[5]; measured here: PEO4 Z-AUC,0.195
CC(=Cc1csc(C)n1)[C@@H]1C[C@H]2O[C@]2(C)CCC[C@H](C)[C@@H](O)[C@@H](C)C(=O)C(C)(C)[C@@H](O)CC(=O)O1,Potency,[1],inactive
same,Potency,[2],inactive
same,Potency,[3],inactive
same,Potency,[4],inactive
O=C(O)CNC(=O)c1c(O)c2ccccc2n(Cc2ccccc2)c1=O,Potency,[6],inactive
same,Potency,[3],inactive
same,Potency,[4],inactive
same,Z-AUC,[5],-0.292 (inactive)
same,Z-AUC,[5]; [8],0.683
same,Z-AUC,[5]; measured here: PEO4 Z-AUC,0.802
O=[N+]([O-])c1ncc[nH]1,Potency,[1],inactive
same,Potency,[2],inactive
C=C[C@@H]1CN2CCC1C[C@H]2[C@H](O)c1ccnc2ccccc12 (stereo partly specified),Potency,[1],18700 nM (active)
COC1=C[C@@H]2[C@@H]3Cc4ccc(OC)c(O)c4[C@]2(CCN3C)CC1=O,Potency,[6],2640 nM (active)
same,Potency,[1],inactive
same,Z-AUC,[5],0.716 (inactive)
same,Z-AUC,[5]; [8],0.742
same,Z-AUC,[5]; measured here: PEO4 Z-AUC,0.886
CC(=O)N(C)c1cccc(-c2ccnc3c(C(=O)c4cccs4)cnn23)c1,Potency,[6],inactive
same,Potency,[2],inactive
same,Potency,[3],18700 nM (active)
same,Potency,[4],inactive
Cc1ccccc1-n1c(Cn2cnc3c(N)ncnc32)nc2cccc(C)c2c1=O,Potency,[6],1660 nM (active)
same,Potency,[2],1050 nM (active)
same,Potency,[4],372 nM (active)
same,Z-AUC,[5],-0.47 (inactive)
same,Z-AUC,[5]; [8],0.542
same,Z-AUC,[5]; measured here: PEO4 Z-AUC,0.532
same,Potency,[7]; TFE3-RCC UOK109 viability,235 nM (active)
same,z-score,[7]; [9],-2.22
same,z-score,[7]; [10],-1.13
same,z-score,[7]; [11],-1.88
CC1=C(O)C(=O)C=C2C1=CC=C1[C@@]2(C)CC[C@@]2(C)[C@@H]3C[C@](C)(C(=O)O)CC[C@]3(C)CC[C@]12C,Potency,[1],1180 nM (active)
same,Potency,[2],833 nM (active)
same,Potency,[3],935 nM (active)
same,Potency,[4],833 nM (active)
same,Z-AUC,[5],-0.53 (inactive)
same,Z-AUC,[5]; [8],-1.33
same,Z-AUC,[5]; measured here: PEO4 Z-AUC,-0.972
same,Potency,[7]; TFE3-RCC UOK109 viability,2640 nM (active)
same,z-score,[7]; [9],-1.17
same,z-score,[7]; [10],-1.16
same,z-score,[7]; [11],-1.07
O=C1CCC[C@@H]2[C@H]3CCCN4CCC[C@@H](CN12)[C@@H]34,Potency,[6],inactive
same,Potency,[2],inactive
same,Potency,[3],inactive
same,Potency,[4],inactive
O=S(=O)(F)Cc1ccccc1,Potency,[1],inactive
same,Potency,[2],inactive
same,Potency,[3],inactive
same,Potency,[4],inactive
same,Z-AUC,[5],-0.434 (inactive)
same,Z-AUC,[5]; [8],-0.355
same,Z-AUC,[5]; measured here: PEO4 Z-AUC,0.278
same,z-score,[7]; [9],0.128
same,z-score,[7]; [10],-1.89
same,z-score,[7]; [11],0.531
CSCC[C@@H](NC(=O)[C@@H](Cc1ccccc1)NC(=O)CNC(=O)CNC(=O)[C@@H](N)Cc1ccc(O)cc1)C(=O)O,Potency,[6],inactive
same,Potency,[2],inactive
same,Potency,[3],inactive
same,Potency,[4],inactive
same,Z-AUC,[5],1.29 (inactive)
same,Z-AUC,[5]; [8],1.17
same,Z-AUC,[5]; measured here: PEO4 Z-AUC,1.05
same,z-score,[7]; [9],0.576
same,z-score,[7]; [10],0.642
same,z-score,[7]; [11],1.12
CC=C(C)C(=O)O[C@H]1C(C)=C2[C@@H]3OC(=O)[C@@](C)(O)[C@@]3(O)[C@@H](OC(=O)CCC)C[C@](C)(OC(C)=O)[C@@H]2[C@@H]1OC(=O)CCCCCCC,Potency,[1],74.3 nM (active)
same,Potency,[2],33.2 nM (active)
same,Potency,[3],33.2 nM (active)
same,Potency,[4],166 nM (active)
CO[C@H]1CCC(O[C@H]2C[C@H]([C@]3(C)CC[C@]4(C[C@H](O)[C@@H](C)[C@@H]([C@@H](C)C=C(C)C(=O)[C@H](C)C[C@H](C)C(=O)O)O4)O3)O[C@]3(O[C@@H]([C@H]4O[C@@](O)(CO)[C@H](C)C[C@H]4C)C[C@H]3C)[C@H]2C)O[C@H]1C (stereo partly specified),Potency,[1],935 nM (active)
same,Potency,[2],296 nM (active)
same,Potency,[3],935 nM (active)
same,Potency,[4],332 nM (active)
CCOP(=O)(OCC)C(C)NC(=O)N(CCCl)N=O (stereo unspecified),Potency,[1],inactive
same,Potency,[3],inactive
same,Potency,[4],inactive
same,z-score,[7]; [9],0.0132
same,z-score,[7]; [10],-0.441
same,z-score,[7]; [11],0.402
CC=C(C)C(=O)N[C@@H](c1ccccc1)[C@@H](O)C(=O)O[C@H]1C[C@@]2(O)[C@@H](OC(=O)c3ccccc3)[C@@H]3[C@]4(OC(C)=O)CO[C@@H]4C[C@H](O)[C@@]3(C)C(=O)[C@H](OC(C)=O)C(=C1C)C2(C)C,Potency,[1],inactive
same,Potency,[3],inactive
C[C@H]([C@H](O)CCC(C)(C)O)[C@H]1CC[C@@]2(O)C3=CC(=O)[C@@H]4C[C@@H](O)[C@@H](O)C[C@]4(C)[C@@H]3CC[C@]12C,Potency,[1],20900 nM (active)
same,Potency,[2],inactive
same,Potency,[3],inactive
same,z-score,[7]; [9],0.847
same,z-score,[7]; [10],0.683
same,z-score,[7]; [11],-2.52
Clc1ccccc1C(c1ccccc1)(c1ccccc1)n1cccn1,Potency,[1],20900 nM (active)
same,Z-AUC,[5],0.364 (inactive)
same,Z-AUC,[5]; [8],0.863
same,Z-AUC,[5]; measured here: PEO4 Z-AUC,1.14
same,z-score,[7]; [9],-0.446
same,z-score,[7]; [10],0.841
same,z-score,[7]; [11],-1.28
CC(=Cc1csc(C)n1)[C@@H]1C[C@H]2O[C@@H]2CCC[C@H](C)[C@@H](O)[C@@H](C)C(=O)C(C)(C)[C@@H](O)CC(=O)O1,Potency,[1],inactive
same,Potency,[2],inactive
same,Potency,[3],inactive
same,Potency,[4],inactive
same,z-score,[7]; [9],-3.27
same,z-score,[7]; [10],-1.59
same,z-score,[7]; [11],-2.88
CCOC(=O)Nc1ccc(NCc2ccc(F)cc2)cc1N,Potency,[2],inactive
same,Potency,[3],inactive
c1cc2c(cc1[C@H]1OC[C@H]3[C@H]1CO[C@H]3c1ccc3c(c1)OCO3)OCO2,Potency,[1],inactive
same,Potency,[2],inactive
same,Potency,[3],inactive
same,Potency,[4],inactive
same,z-score,[7]; [9],0.442
same,z-score,[7]; [10],0.255
same,z-score,[7]; [11],0.142
C=CCON=C(C[C@H]1O[C@@H]2O[C@]3(C)CC[C@@H]4[C@H](C)CC[C@@H]([C@H]1C)[C@@]24OO3)[C@H]1O[C@@H]2O[C@]3(C)CC[C@H]4[C@H](C)CC[C@@H]([C@@H]1C)[C@@]24OO3,Potency,[1],235 nM (active)
same,Potency,[3],187 nM (active)
same,Potency,[4],332 nM (active)
C[C@]12CC[C@H]3[C@@H](CCC4=CC(=O)CC[C@@]43C)[C@H]1CC[C@H]2OC(=O)CCC1CCCC1,Potency,[2],inactive
same,Potency,[3],inactive
same,Potency,[4],inactive
same,Z-AUC,[5],-0.757 (inactive)
same,Z-AUC,[5]; [8],-0.855
same,Z-AUC,[5]; measured here: PEO4 Z-AUC,-0.842
C=C[C@@H]1CN2CCC1C[C@@H]2[C@@H](O)c1ccnc2ccccc12 (stereo partly specified),Potency,[2],20900 nM (active)
same,Potency,[3],20900 nM (active)
same,Potency,[4],23500 nM (active)

# — PubChem BioAssay (NCATS)
